Assay results: PubChem BioAssay AID540303 (National Center for Advancing Translational Sciences (NCATS), 2011)
Hit rate of the full screen: of about 330,000 compounds, about 1,000 (0.3%) were called active. Roughly 3% stayed inconclusive and do not appear here. This excerpt belongs to a sample that is enriched for actives. Unmarked numbers belong to inactive results. Calls come from the whole dose curve; as a rule, active = well fitted inhibition curve with a large enough effect; inconclusive = small, poorly fitted or top-dose-only effect; inactive = no such curve, though single readings can be large or run the other way; tested in mouse RAW 264.7 cells.

Test: qHTS for Inhibitors of Cell Surface uPA Generation; note: nearly all actives have a fitted effect of over 55% in size
Conditions: cell surface uPA generation assay; series mostly up to 38.3 µM; activity change, negative = inhibition: at the top concentration
Excerpt: The overall objective of this project is to perform a quantitative high throughput screen (qHTS) to identify novel compounds that inhibit the generation of cell surface urokinase activity. The urokinase plasminogen activator (uPA) is one of the two primary endogenous systems that mediate plasminogen activation into plasmin. Members of this system, including uPA and its receptor (uPAR), are overexpressed in several malignant tumors. This system plays a major role in adhesion, migration, invasion and metastasis of cancer cells. Small molecule inhibitors of the uPA system will serve as probes to understand the molecular mechanisms of the uPA cascade and better understanding the microenvironmental circumstances that facilitate the activation of plasminogen by uPA, and finally may provide novel candidate agents for anticancer drug therapy.
[…] […] Upon inhibition of the uPA activation cascade, the subsequent cell surface uPA activity-dependent translocation of LF into the cytoplasm is inhibited. ATP-Lite is used to measure intracellular ATP concentrations, which remain increased if LF entry into the cytoplasm is inhibited. This validation assay was performed using a small set of validation compounds.
NIH Chemical Genomics Center [NCGC]
NIH Molecular Libraries Probe Centers Network [MLPCN]
Assay Submitter (PI): Thomas Bugge, National Institute of Dental and Craniofacial Research, NIH
Cultured RAW 264.7 were dispensed into 1536-well clear bottom, white walled tissue culture plates at a density of 4000 cells/well and were incubated overnight (12-16 h) at 37 C in a 5% CO2 incubator. Serially diluted compounds in 23 nl DMSO were added to cells. […] Compound and reagent-treated plates were incubated for 24 h at 37 C in a 5% CO2 incubator. Perkin Elmer ATPlitetrade mark 1 step (3 ul) was then added to each well. Luminescence was detected using a Perkin Elmer ViewLuxtrade mark plate reader.
1.Dispensing RAW 264.7 cells into 1536-well, white walled tissue culture plates at a density of 4000 cells/well (4 uL).
2.Incubation at 37 C in a 5% CO2 incubator overnight.
3.Serially diluting compounds (1:5 serial dilution; 0.0024 uM to […] final concentration) in 23 nl DMSO.
5.Incubating the compound and reagent-treated plates for 24 hours at 37 C in a 5% CO2 incubator.
6.Adding ATP-Lite (3 ul).
7.Reading plates by ViewLux with an exposure length of 5 seconds.
% is set by controls: 0 for no effect and ±100 for the full control effect; potency is the fitted concentration of half-maximal effect.

Structure (SMILES) | Potency | activity change, negative = inhibition
CC1C(=O)OC2CCN3CC=C(COC(=O)C(C)(O)C1(C)O)C23 (stereo not given) | – | -1.98%
CC1=CC(=Cc2sc3ccccc3[n+]2C)C=C(C)O1 | 5.01 µM (active) | –
CCOc1ccc(-c2cc(C)[n+](CCN(CC)CC)c(-c3ccc(OCC)cc3)c2)cc1 | 3.55 µM (active) | –
Cc1cc(C)c2c(c1)NP(=S)(c1ccccc1)N2 (stereo not given) | – | -3.79%
CC12CCC3C(CCC4CC(=O)CCC43C)C1CC(=NO)C2=O (stereo not given) | – | -4.31%
CC(=O)OC1C2(CC3N4C(=O)C5(CO)SSC4(CC31O)C(=O)N5C)OC(C)C(C)(C)C2=O (stereo not given) | – | -9.77%
CC1CCCN1CCC(C(N)=O)(c1ccccc1)c1ccccc1 (stereo not given) | – | 4.44%
CCOC(=O)C1(c2ccccc2)CCN(CC(O)c2ccc(NC(C)=O)cc2)CC1 (stereo not given) | – | -1.41%
C=C(C)C1(CCCC)C(=O)NC(=S)NC1=O | – | 2.2%
CC1(c2cccc([N+](=O)[O-])c2)CC(C)(C)N(C(=O)c2ccccc2)c2ccccc21 (stereo not given) | – | 52.7%
